Screens from PubChem.
This is one part of a sample in which hits are shown more often than they occur.
BoNT A protease – inhibitors of Botulinum neurotoxin A light chain protease; 0.17% of 360,000 active; multiplex microsphere protease substrate cleavage, flow cytometry; inhibition, % at 10 µM; note: plate controls were buffer without enzyme for full effect and enzyme alone for no effect
BoNT-F LC inh – BoNT F light chain protease inhibition; Multiplex microsphere protease cleavage assay, flow cytometry; inhibition, % at 10 µM; 0.22% of 360,000 active; in the data active = inhibition above about 35%, passing the limit was not always enough; inconclusive = no clear call, values can overlap the other calls; note: plate controls were buffer without enzyme for full effect and enzyme alone for no effect
TcdB inh – inhibitors of Clostridioides difficile toxin B glycohydrolase | P18177 | TcdB glycohydrolase enzymatic assay, plate reader | inhibition, % at 9.99 µM | 0.24% of 350,000 active | AID 652162; in the data active = inhibition above about 10%
Anthrax LF inh2 – inhibitors of Bacillus anthracis lethal factor protease. P15917. multiplex microsphere protease cleavage assay, LF. inhibition, % at 10 µM. 0.12% of 360,000 active; note: plate controls were buffer without enzyme for full effect and enzyme alone for no effect
Autofluor counter – compound fluorescence in toxin protease inhibitor counterscreen. compound autofluorescence counterscreen, microsphere flow cytometry; stronger effect = higher value. fluorescence intensity (test concentration not listed). 3.1% of 360,000 active. AID 624483; in the data active = fluorescence intensity above about 16000; inconclusive = no clear call, values can overlap the other calls
The depositor's hits bear a star; ? = inconclusive; / = not tested or not shown. Cut-off read from the data, not from the text of the source, unless noted: active = inhibition above about 30%; inconclusive = no clear call, values can overlap the other calls; inactive = below that.

SMILES | BoNT A protease | BoNT-F LC inh | TcdB inh | Anthrax LF inh2 | Autofluor counter
CCC(Sc1nc2ccccc2s1)C(=O)Nc1nnc(C)s1 (stereo unspecified) | -1.2 | -2.4 | / | -1.6 | 22870*
CC(=O)N1CCN(c2ccc(S(=O)(=O)N3CCCCC3)cc2[N+](=O)[O-])CC1 | -0.3 | -2.9 | 1.2 | 4.4 | 3570
COc1c(C)cc(Br)cc1C(=O)O | -0.4 | -1.5 | / | -4.8 | 22363*
COc1ccc(CNc2nc3nc(C)c(Cl)c(=O)n3[nH]2)cc1 | 0.0 | -3.7 | -1.0 | -1.5 | 4249
CCCNC(=O)C[C@H]1CC[C@H]2[C@@H](COc3ccc(NC(=O)c4ccccc4)cc3C(=O)N2C)O1 | / | / | -1.4 | / | /
CC1(C)CC(CC(=O)Nc2ccccn2)C(=O)O1 (stereo unspecified) | -0.8 | -0.6 | / | 0.4 | 23618*
Cc1n[nH]c2ccc(Br)cc2c1=O | 0.0 | 0.3 | 0.6 | -3.0 | 2849
CN(C)C(=O)C[C@@H]1CC[C@H](NC(=O)NC2CCCCC2)[C@H](CO)O1 | / | / | -0.7 | / | /
C[C@@H]1CN([C@@H](C)CO)C(=O)c2cccc(NS(=O)(=O)c3ccc(F)cc3)c2O[C@H]1CN(C)C(=O)Nc1ccc2c(c1)OCO2 | / | / | -1.9 | / | /
O=C1C(Cl)=C(NC2CCCCC2)C(=O)N1Cc1ccccc1 | -1.1 | -0.6 | 2.1 | -9.2 | 4593
COc1ccc(S(=O)(=O)N[C@@H]2CC[C@@H](CCNC(=O)c3ccccc3F)O[C@@H]2CO)cc1 | / | / | -0.3 | / | /
Cc1cccc2cc(C(c3nnnn3Cc3ccc4c(c3)OCO4)N3CCCC3)c(=O)[nH]c12 (stereo unspecified) | 0.2 | -11.6 | / | -1.2 | 6840
CC(=O)Oc1ccc2oc3c(c2c1)C(=O)CCC3 | -1.6 | -3.7 | / | -1.2 | 23365*
C[C@H]1CN([C@@H](C)CO)S(=O)(=O)c2ccc(-c3ccncc3)cc2O[C@H]1CN(C)C | / | / | -0.1 | / | /
Cn1nnc(-c2ccc(OCc3ccccc3F)cc2)n1 | -0.4 | -3.4 | / | -5.0 | 23800*
c1ccc(-c2nnc3n2N=C(c2ccc4c(c2)OCO4)CS3)nc1 | 4.8 | 5.6 | 3.0 | -0.8 | 18035*
CC(C)C#Cc1ccc2c(c1)O[C@@H](CN(C)C(=O)c1ccccn1)[C@@H](C)CN([C@H](C)CO)S2(=O)=O | / | / | -2.0 | / | /
CC1=CCC(C(=O)O)(C(=O)N/N=C/c2cccs2)C(c2ccc(Cl)cc2)C1 (stereo unspecified) | 1.7 | 0.2 | 1.9 | -2.5 | 19841*
CCNC(=O)C[C@@H]1CC[C@@H]2[C@@H](COc3ccc(NC(=O)c4ccc(F)cc4)cc3C(=O)N2C)O1 | / | / | 0.8 | / | /
C[C@H](CO)N1C[C@H](C)[C@@H](CN(C)C(=O)CCCN(C)C)OCCCC[C@H](C)Oc2ccc(NC(=O)Nc3ccccc3)cc2C1=O | / | / | -0.4 | / | /
c1ccc(-c2nc(NCC3CCCO3)c3oc4ccccc4c3n2)cc1 (stereo unspecified) | ? | -1.4 | / | -2.7 | 23676*
O=S(=O)(c1ccc(F)cc1)c1nc(-c2ccccc2F)oc1N1CCCCC1 | ? | 3.3 | / | -5.5 | 20089*
Cc1cc(NC(=O)c2cccnc2)ccc1NC(=O)c1ccco1 | -0.5 | 0.2 | 1.8 | -2.1 | 22536*
O=C(Nc1ccccc1)c1ccn[nH]1 | -0.6 | -2.1 | / | -1.5 | 2448
Cc1c(Br)cc(C(=O)NC2CCCCC2)c(C)c1C | ? | -1.7 | / | 0.2 | 23067*
SMILES | BoNT A protease | BoNT-F LC inh | TcdB inh | Anthrax LF inh2 | Autofluor counter
CCOc1c(Cl)cc(C(=O)Nc2ccccc2C(=O)O)cc1Cl | ? | 1.7 | / | -2.8 | 19009*
Cc1cc(C(=O)Nc2ccc3c(c2)C(=O)N(C)[C@@H]2CC[C@@H](CC(=O)N[C@H](C)c4ccccc4)O[C@@H]2CO3)no1 | / | / | 2.1 | / | /
CN(CC(=O)N1CCCc2c1c(=O)oc1ccc(O)cc21)Cc1ccccc1 | -3.9 | -5.4 | / | -0.1 | 20887*
CC(C)C(=O)Nc1ccc2oc(-c3cc(F)c(F)cc3Cl)nc2c1 | -1.0 | 0.0 | / | 0.8 | 24150*
Cc1ccc(O)c(C(=O)c2cnc3c(c2)CN(CCC(C)C)C(=O)N3)c1 | -0.6 | 6.1 | / | 4.9 | 8641
C[C@H](CO)N1C[C@H](C)[C@H](CN(C)C(=O)c2ccc3c(c2)OCO3)Oc2cc(-c3cncnc3)ccc2S1(=O)=O | / | / | 1.4 | / | /
CCOC(=O)c1ccccc1NC(=O)CSc1nnc(COc2ccccc2C)n1C | ? | 7.0 | / | -1.2 | 17960*
CCN(CC)S(=O)(=O)c1cc(NC(=O)Cn2cnc3ccccc3c2=O)ccc1C | -0.2 | -0.4 | / | 3.8 | 16361*
CCc1ccc(NC(=O)C(CC)Sc2nc3cc4c(cc3c(=O)n2Cc2ccco2)OCO4)cc1 (stereo unspecified) | ? | -2.6 | / | -2.1 | 20624*
CCOC(=O)C1=C(C)NC(=O)C(C#N)C1c1ccco1 (stereo unspecified) | ? | -16.9 | -18.6 | -0.9 | 18722*
OCCN(Cc1ccccc1)Cc1ccccc1O | 1.3 | -1.1 | -2.7 | -3.7 | 3502
C=CCn1c(N)c(C(=O)NCc2ccco2)sc1=S | -1.9 | -2.9 | / | -5.9 | 21000*
Cc1cc(NC(NC(=O)c2ccco2)(C(F)(F)F)C(F)(F)F)no1 | -2.1 | -3.9 | / | -0.3 | 17442*
CCCN1[C@@H]2c3ccc(-c4ccc(F)cc4)c(=O)n3C[C@@H]2[C@@H](CO)[C@@H]1C(=O)N[C@@H](C)c1ccccc1 | / | / | 2.6 | / | /
Cc1noc(C)c1C(=O)Nc1ccc(F)cc1 | -0.5 | -5.4 | -0.7 | 0.1 | 2035
Cc1cc(-n2c(=O)c(C#N)cc3c(=O)n4ccccc4nc32)no1 | -0.1 | 2.9 | / | -0.8 | 8488
O=C(NCc1cccnc1)c1cccnc1-c1nc2ccccc2s1 | 1.0 | 0.7 | / | 1.0 | 22730*
O=C1N/C(=C\c2ccc(O)cc2)C(=O)c2ccccc21 | 4.6 | 5.3 | 5.4 | -8.2 | 19019*
C[C@@H]1CN([C@H](C)CO)S(=O)(=O)c2ccc(C#CC3CCCCC3)cc2O[C@@H]1CN(C)Cc1cccnc1 | / | / | -0.9 | / | /
N=c1ncn(CC(O)CN2CCOCC2)c2nc(N3CCOCC3)[nH]c12 (stereo unspecified) | 0.5 | 0.7 | / | -6.0 | 22533*
C[C@@H]1CN([C@@H](C)CO)C(=O)c2cc(NC(=O)CCCN(C)C)ccc2O[C@@H](C)CCCCO[C@@H]1CN(C)Cc1ccncc1 | / | / | 1.9 | / | /
C[C@H](CO)N1C[C@H](C)[C@H](CN(C)Cc2ccc(C(=O)Nc3ccccc3N)cc2)Oc2c(NS(=O)(=O)c3cn(C)cn3)cccc2C1=O | / | / | -1.7 | / | /
C[C@H](CO)N1C[C@H](C)[C@H](CN(C)C(=O)c2ccc3c(c2)OCO3)Oc2ncc(/C=C/c3ccccc3)cc2C1=O | / | / | 0.7 | / | /
CCCCNC(=O)COC(=O)c1cc(F)c(F)cc1Cl | -0.4 | -0.8 | 1.5 | -1.2 | 23808*
COc1ccc(C2(CNC(=O)c3ccccc3)CCOCC2)cc1 | 0.2 | 0.4 | 0.2 | -7.1 | 6601
SMILES | BoNT A protease | BoNT-F LC inh | TcdB inh | Anthrax LF inh2 | Autofluor counter
CCOC(=O)c1cc(NC(=O)N(CC)CC)c(C)nc1C | -1.5 | -3.2 | / | 0.7 | 24580*
COc1ccc(-c2nc(CSCC(=O)NC3CC3)c(C)o2)cc1OC | -0.7 | 2.3 | 3.1 | -1.6 | 5540
CC=Cc1ccc2n(c1=O)C[C@H]1[C@H](CO)[C@@H](C(=O)N3CCCCC3)N(Cc3ccccc3OC)[C@@H]21 (mixture of isomers) | / | / | -3.5 | / | /
Cc1c(OCC(=O)OC(C)C)ccc2c3c(c(=O)oc12)CCC3 | -0.5 | -2.3 | / | -1.0 | 2481
Fc1ccc(CSc2nnc(-c3cnccn3)n2Cc2ccco2)cc1 | -2.6 | -3.6 | / | 1.3 | 24676*
CN1C(=O)c2cc(NC(=O)c3ccc(C(F)(F)F)cc3)ccc2OC[C@H]2O[C@H](CC(=O)O)CC[C@@H]21 | / | / | -2.8 | / | /
CN(C)CCNC(=S)Nc1cccc(Cl)c1 | -1.1 | -1.5 | / | -0.9 | 23002*
